Inconclusive results are not listed. Calls of active or inactive are those of the source. Unless noted, the call rests on the fitted dose curve; in most records, active means well fitted curve in the direction sought with a large enough effect in the repeat runs; inconclusive means weak or mixed curves; inactive means no such curve, though single readings can be large; an effect the other way counts as inactive or inconclusive.
Experiments:
[1] = Caspase-3/7 induction in HepG2 cells by small molecules, qHTS assay (AID 1346978); further: nearly all actives have a fitted effect of over 15% in size
In short: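 Caspase-3/7 induction was measured by Caspase-Glo 3/7 luminescence (30 min, room temperature) after a 17 hr compound exposure of wild-type HepG2 cells seeded at 2,000 per well and pre-incubated 5 hr.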

[2] = Caspase-3/7 induction in CHO-K1 cells by small molecules, qHTS cell viability counter screen (AID 1346979); further: nearly all actives have a fitted effect of over 35% in size
In short: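 Viability readout by fluorescence (CellTiter-Fluor) on wild-type CHO-K1 cells exposed for 16hr at 37C and 5% CO2 to compounds delivered in DMSO; reagent incubated 1hr before reading.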

[3] = Caspase-3/7 induction in CHO-K1 cells by small molecules, qHTS assay (AID 1346980); further: nearly all actives have a fitted effect of over 15% in size
In short: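 Luminescent Caspase-Glo 3/7 read (30min, room temperature) quantified apoptosis induction. Cells were wild-type CHO-K1, treated with compound for 17hr at 37 C and 5% CO2.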

[4] = Caspase-3/7 induction in HepG2 cells by small molecules, qHTS cell viability counter screen (AID 1346981); further: series mostly up to about 92 µM; nearly all actives have a fitted effect of over 30% in size
In short: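 Wild-type HepG2 cells (2,000/well) were allowed to settle for 5 hr at 37 C, 5% CO2, then dosed with compounds in DMSO by pin transfer. After 16 hr at 37 C, CellTiter-Fluor was added and fluorescence read 1 hr later.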

[5] = biological target: Nuclear receptor subfamily 1 group I member 2 (Homo sapiens) (UniProt O75469); assay: Human pregnane X receptor (PXR) small molecule agonists, qHTS assay (AID 1346982); further: nearly all actives have a fitted effect of over 35% in size; further: potency means the concentration at half of the fitted maximal effect
Sequence of Nuclear receptor subfamily 1 group I member 2 (Homo sapiens) (O75469 whole entry, looked up): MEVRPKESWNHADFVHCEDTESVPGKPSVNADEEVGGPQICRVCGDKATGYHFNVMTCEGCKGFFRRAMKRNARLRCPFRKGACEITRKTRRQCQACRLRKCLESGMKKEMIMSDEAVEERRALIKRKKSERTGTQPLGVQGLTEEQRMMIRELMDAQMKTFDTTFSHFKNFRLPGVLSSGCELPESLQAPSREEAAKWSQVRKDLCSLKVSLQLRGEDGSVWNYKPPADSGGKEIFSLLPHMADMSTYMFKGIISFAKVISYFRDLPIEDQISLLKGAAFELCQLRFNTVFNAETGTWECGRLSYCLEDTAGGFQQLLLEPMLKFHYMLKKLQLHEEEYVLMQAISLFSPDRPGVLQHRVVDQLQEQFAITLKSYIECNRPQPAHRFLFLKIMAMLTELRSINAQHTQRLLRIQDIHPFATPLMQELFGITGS
In short: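 PXR-Luc HepG2 cells (CYP3A4 promoter-driven luciferase) were seeded in medium with 5% charcoal-stripped FBS, left 5 hr at 37 C, then exposed to compounds in DMSO for 24 hr. Luminescence was read after ONE-Glo addition.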

[6] = biological target: Nuclear receptor subfamily 1 group I member 2 (Rattus norvegicus) (UniProt Q9R1A7); assay: Rat pregnane X receptor (rPXR) activation by small molecules, qHTS assay (AID 1346983); conditions: rPXR luciferase reporter cells, One-Glo luminescence, 24 h; hits give high values; further: nearly all actives have a fitted effect of over 20% in size
Sequence of Nuclear receptor subfamily 1 group I member 2 (Rattus norvegicus) (Q9R1A7 whole entry, looked up): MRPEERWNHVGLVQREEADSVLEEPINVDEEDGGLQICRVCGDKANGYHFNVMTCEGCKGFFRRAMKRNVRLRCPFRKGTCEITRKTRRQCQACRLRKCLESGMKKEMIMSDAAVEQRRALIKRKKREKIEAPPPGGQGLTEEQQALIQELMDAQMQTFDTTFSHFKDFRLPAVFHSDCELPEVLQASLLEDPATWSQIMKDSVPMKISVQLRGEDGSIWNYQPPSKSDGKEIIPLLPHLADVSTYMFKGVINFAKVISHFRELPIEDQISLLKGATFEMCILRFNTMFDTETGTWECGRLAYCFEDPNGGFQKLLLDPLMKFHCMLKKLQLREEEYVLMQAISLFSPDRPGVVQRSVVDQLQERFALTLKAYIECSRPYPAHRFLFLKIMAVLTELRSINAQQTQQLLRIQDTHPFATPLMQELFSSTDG
In short: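 Luminescent readout (One-Glo luciferase, 30 min room temperature) followed 24 hr compound treatment at 37 C of rPXR cells plated 2,000 per well and preincubated 5hr; qHTS format with compounds delivered in DMSO.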

[7] = biological target: Nuclear receptor subfamily 1 group I member 2 (Homo sapiens) (UniProt O75469); assay: CYP3A4 induction through human pregnane X receptor (PXR) by small molecules, qHTS assay (AID 1346984); further: nearly all actives have a fitted effect of over 40% in size
In short: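 DPX-2 cells (HepG2 co-transfected with PXR and CYP3A4 promoter-luciferase) treated with compounds 24 h at 37C; luciferin-IPA CYP3A4 substrate 3uM final added for 3 h, then One-Glo; luminescence read. qHTS format.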

[8] = biological target: Nuclear receptor subfamily 1 group I member 2 (Homo sapiens) (UniProt O75469); assay: Human pregnane X receptor (PXR) activation by small molecules, qHTS assay (AID 1346985); further: nearly all actives have a fitted effect of over 40% in size
In short: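 DPX-2 cells (HepG2 co-transfected with a PXR response element and a CYP3A4-promoter luciferase construct) were seeded at 2,000 per well, rested 5 hr at 37C, then exposed to DMSO-dissolved compounds for 24 hr. Activation was read as luciferase luminescence.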

[9] = biological target: Cytochrome P450 2D6 (Homo sapiens) (UniProt P10635); assay: Cytochrome P450 Family 2 Subfamily D Member 6 (CYP2D6) small molecule antagonists: luciferase reporter qHTS assay (AID 1671196); further: nearly all actives have a fitted effect of over 50% in size; further: potency means the concentration at half of the fitted maximal effect; on activity change, negative = inhibition: series mostly up to about 120 µM
In short: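 CYP2D6 enzyme–substrate mix was held with compound for 10 min at room temperature, then NADPH regeneration solution was added and the reaction ran 1 h at room temperature. Luciferin product was detected by luminescence after 20 min with detection reagent.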

[10] = biological target: Cytochrome P450 2C19 (Homo sapiens) (UniProt P33261); assay: Cytochrome P450 Family 2 Subfamily C Member 19 (CYP2C19) small molecule antagonists: luciferase reporter qHTS assay (AID 1671197); further: nearly all actives have a fitted effect of over 65% in size; further: potency means the concentration at half of the fitted maximal effect; on activity change, negative = inhibition: series mostly up to about 120 µM
Sequence of Cytochrome P450 2C19 (Homo sapiens) (P33261 whole entry, looked up): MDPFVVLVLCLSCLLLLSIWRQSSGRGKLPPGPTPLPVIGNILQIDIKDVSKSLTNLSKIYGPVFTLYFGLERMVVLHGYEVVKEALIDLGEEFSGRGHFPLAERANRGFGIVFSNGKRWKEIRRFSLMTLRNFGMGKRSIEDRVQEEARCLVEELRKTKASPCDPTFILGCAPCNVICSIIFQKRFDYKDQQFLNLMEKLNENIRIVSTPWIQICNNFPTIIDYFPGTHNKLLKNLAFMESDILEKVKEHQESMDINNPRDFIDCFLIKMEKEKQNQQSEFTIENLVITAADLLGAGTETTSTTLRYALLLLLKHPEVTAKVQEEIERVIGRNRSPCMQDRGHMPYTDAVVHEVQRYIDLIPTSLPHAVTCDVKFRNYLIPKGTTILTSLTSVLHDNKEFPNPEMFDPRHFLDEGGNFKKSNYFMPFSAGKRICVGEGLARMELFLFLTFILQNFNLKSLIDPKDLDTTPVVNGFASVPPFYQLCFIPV
In short: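 Relative luminescence units recorded 20 min after the detection reagent stopped a 1 h, 37C CYP2C19 reaction on proluciferin substrate, which was started by NADPH regeneration following 10 min room-temperature compound preincubation; ketoconazole positive control.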

[11] = biological target: Cytochrome P450 2C9 (Homo sapiens) (UniProt P11712); assay: Cytochrome P450 Family 2 Subfamily C Member 9 (CYP2C9) small molecule antagonists: luciferase reporter qHTS assay (AID 1671198); further: nearly all actives have a fitted effect of over 50% in size; further: potency means the concentration at half of the fitted maximal effect; on activity change, negative = inhibition: series mostly up to about 120 µM
Sequence of Cytochrome P450 2C9 (Homo sapiens) (P11712 whole entry, looked up): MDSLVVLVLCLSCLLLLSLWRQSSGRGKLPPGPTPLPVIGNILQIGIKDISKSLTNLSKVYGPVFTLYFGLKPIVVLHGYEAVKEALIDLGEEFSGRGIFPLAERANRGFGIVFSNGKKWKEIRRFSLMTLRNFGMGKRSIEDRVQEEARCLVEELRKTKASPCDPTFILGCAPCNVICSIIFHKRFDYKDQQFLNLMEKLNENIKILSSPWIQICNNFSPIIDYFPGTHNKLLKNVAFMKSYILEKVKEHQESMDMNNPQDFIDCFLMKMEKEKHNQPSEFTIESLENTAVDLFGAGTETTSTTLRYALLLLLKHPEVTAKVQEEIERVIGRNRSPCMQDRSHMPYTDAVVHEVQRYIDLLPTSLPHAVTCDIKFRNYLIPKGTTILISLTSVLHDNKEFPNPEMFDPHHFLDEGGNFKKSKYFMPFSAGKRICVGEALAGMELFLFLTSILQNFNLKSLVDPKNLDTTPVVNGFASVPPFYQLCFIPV
In short: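 Enzyme-substrate mix preincubated with compound 10 min at room temperature; reaction started with NADPH regeneration solution, 1 h 37C. Luminescent luciferin product read after 20 min detection reagent.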

[12] = biological target: Cytochrome P450 1A2 (Homo sapiens) (UniProt P05177); assay: Cytochrome P450 Family 1 Subfamily A Member 2 (CYP1A2) small molecule antagonists: luciferase reporter qHTS assay (AID 1671199); further: nearly all actives have a fitted effect of over 50% in size; further: potency means the concentration at half of the fitted maximal effect; on activity change, negative = inhibition: series mostly up to about 120 µM
Sequence of Cytochrome P450 1A2 (Homo sapiens) (P05177 whole entry, looked up): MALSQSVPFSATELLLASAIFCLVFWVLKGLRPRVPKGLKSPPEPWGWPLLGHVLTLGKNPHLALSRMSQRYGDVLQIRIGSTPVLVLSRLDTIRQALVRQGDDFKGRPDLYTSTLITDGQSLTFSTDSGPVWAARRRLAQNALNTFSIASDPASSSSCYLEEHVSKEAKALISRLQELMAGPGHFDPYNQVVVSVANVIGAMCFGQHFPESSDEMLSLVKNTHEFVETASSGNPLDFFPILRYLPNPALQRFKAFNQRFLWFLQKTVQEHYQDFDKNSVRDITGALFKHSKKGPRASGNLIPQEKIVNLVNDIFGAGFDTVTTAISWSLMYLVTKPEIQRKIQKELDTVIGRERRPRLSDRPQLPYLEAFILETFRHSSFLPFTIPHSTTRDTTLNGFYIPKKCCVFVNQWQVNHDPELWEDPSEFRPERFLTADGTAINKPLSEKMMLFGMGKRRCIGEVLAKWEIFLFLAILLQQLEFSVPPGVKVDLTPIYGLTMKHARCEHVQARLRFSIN
In short: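 Human CYP1A2 activity measured with a P450-Glo proluciferin substrate; compounds in DMSO preincubated 10 min at room temperature with enzyme-substrate mix, then NADPH regeneration system added for 1 h. Luciferin detection reagent, 20 min, luminescence read.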

[13] = biological target: Cytochrome P450 3A4 (Homo sapiens) (UniProt P08684); assay: Cytochrome P450 Family 3 Subfamily A Member 4 (CYP3A4) small molecule antagonists: luciferase reporter qHTS assay (AID 1671201); further: series mostly up to about 120 µM; nearly all actives have a fitted effect of over 50% in size
Sequence of Cytochrome P450 3A4 (Homo sapiens) (P08684 whole entry, looked up): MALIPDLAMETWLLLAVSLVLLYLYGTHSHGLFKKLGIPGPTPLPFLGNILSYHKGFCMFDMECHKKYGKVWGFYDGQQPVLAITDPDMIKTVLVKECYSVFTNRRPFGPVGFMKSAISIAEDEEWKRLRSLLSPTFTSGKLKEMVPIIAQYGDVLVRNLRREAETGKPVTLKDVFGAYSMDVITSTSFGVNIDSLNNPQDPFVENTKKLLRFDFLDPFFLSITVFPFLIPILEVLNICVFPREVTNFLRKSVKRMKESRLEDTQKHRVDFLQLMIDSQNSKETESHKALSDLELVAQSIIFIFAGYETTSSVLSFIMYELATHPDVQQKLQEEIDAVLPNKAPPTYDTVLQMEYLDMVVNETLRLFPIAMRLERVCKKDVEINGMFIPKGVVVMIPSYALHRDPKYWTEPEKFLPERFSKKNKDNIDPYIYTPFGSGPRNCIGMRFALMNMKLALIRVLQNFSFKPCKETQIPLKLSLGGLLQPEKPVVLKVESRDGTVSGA
In short: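 Relative luminescence units after 20 min with luciferin detection reagent served as read-out. Beforehand, CYP3A4 turned over a proluciferin substrate for 1 h at room temperature with NADPH regeneration, following 10 min compound preincubation.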

[14] = biological target: Acetylcholinesterase (Homo sapiens) (UniProt P22303); assay: Acetylcholinesterase (AChE) small molecule antagonists: colormetric cell-based qHTS assay (AID 1347395; calls by dose curve; further: nearly all actives have a fitted effect of over 30% in size)
Sequence of Acetylcholinesterase (Homo sapiens) (P22303 whole entry, looked up): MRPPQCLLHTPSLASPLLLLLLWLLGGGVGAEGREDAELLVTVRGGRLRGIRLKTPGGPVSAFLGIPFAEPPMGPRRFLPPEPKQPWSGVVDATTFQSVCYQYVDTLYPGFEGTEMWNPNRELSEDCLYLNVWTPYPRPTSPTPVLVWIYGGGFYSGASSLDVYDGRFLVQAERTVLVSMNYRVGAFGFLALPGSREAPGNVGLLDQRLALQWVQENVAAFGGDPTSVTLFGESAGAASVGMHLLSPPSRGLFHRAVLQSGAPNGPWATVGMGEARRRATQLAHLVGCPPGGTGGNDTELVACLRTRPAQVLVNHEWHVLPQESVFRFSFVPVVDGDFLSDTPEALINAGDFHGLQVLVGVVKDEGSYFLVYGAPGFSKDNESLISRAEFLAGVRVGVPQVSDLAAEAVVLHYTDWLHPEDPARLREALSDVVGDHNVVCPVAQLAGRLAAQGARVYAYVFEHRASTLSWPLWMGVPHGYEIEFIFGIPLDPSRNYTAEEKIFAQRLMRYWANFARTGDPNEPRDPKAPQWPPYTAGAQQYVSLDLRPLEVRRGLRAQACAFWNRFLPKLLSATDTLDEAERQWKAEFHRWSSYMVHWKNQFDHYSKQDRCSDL
In short: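 Homogeneous whole-cell format. SH-SY5Y cells seeded overnight, dosed with compound (30 min, 37 C, 5% CO2), then given DTNB/acetylthiocholine cocktail for 90 min at 37 C; colorimetric signal.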

[15] = biological target: Acetylcholinesterase (Homo sapiens) (UniProt P22303); assay: Acetylcholinesterase (AChE) small molecule antagonists: enzyme-based qHTS assay (AID 1347397; calls by dose curve; further: nearly all actives have a fitted effect of over 55% in size); conditions: Potency: AChE enzyme activity inhibition; outcome: AChE enzyme activity inhibition
In short: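 Absorbance-based detection of thiocholine with DTNB served as the read-out. Recombinant human AChE was exposed to compound for 30 min at RT before a 10 min RT incubation with acetylthiocholine.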

[16] = biological target: Acetylcholinesterase (Homo sapiens) (UniProt P22303); assay: Acetylcholinesterase (AChE) small molecule antagonists: fluorescence cell-based qHTS assay (AID 1347398; calls by dose curve; further: nearly all actives have a fitted effect of over 50% in size); conditions: Potency: AChE activity; outcome: AChE activity
In short: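 Fluorimetric cell-based assay: intact SH-SY5Y cells, 30 min compound preincubation at 37 C, acetylthiocholine substrate with thiol probe Thiolite Green, 40 min RT development, fluorescence 490/520 nm.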

[17] = biological target: Acetylcholinesterase (Homo sapiens) (UniProt P22303); assay: Acetylcholinesterase (AChE) small molecule antagonists: enzyme-based qHTS assay with human liver microsomes (AID 1347399; calls by dose curve; further: nearly all actives have a fitted effect of over 60% in size); conditions: Potency: qHTS inhibition; outcome: qHTS inhibition
In short: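 Recombinant human AChE (50 mU/mL in the enzyme mix) and human liver microsomes (0.25 mg/mL final) were preincubated with compound and NADPH (0.25 mg/mL final) for 30 min at 37 C. Acetylthiocholine/DTNB was then added; thiocholine was read colorimetrically after 10 min at room temperature.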

[18] = biological target: Voltage-gated inwardly rectifying potassium channel KCNH2 (Homo sapiens) (UniProt Q12809); assay: Human Ether-a-go-go-Related Gene (hERG) channel small molecule antagonists: fluorescence cell-based qHTS assay (AID 1671200)
Sequence of Voltage-gated inwardly rectifying potassium channel KCNH2 (Homo sapiens) (Q12809 whole entry, looked up): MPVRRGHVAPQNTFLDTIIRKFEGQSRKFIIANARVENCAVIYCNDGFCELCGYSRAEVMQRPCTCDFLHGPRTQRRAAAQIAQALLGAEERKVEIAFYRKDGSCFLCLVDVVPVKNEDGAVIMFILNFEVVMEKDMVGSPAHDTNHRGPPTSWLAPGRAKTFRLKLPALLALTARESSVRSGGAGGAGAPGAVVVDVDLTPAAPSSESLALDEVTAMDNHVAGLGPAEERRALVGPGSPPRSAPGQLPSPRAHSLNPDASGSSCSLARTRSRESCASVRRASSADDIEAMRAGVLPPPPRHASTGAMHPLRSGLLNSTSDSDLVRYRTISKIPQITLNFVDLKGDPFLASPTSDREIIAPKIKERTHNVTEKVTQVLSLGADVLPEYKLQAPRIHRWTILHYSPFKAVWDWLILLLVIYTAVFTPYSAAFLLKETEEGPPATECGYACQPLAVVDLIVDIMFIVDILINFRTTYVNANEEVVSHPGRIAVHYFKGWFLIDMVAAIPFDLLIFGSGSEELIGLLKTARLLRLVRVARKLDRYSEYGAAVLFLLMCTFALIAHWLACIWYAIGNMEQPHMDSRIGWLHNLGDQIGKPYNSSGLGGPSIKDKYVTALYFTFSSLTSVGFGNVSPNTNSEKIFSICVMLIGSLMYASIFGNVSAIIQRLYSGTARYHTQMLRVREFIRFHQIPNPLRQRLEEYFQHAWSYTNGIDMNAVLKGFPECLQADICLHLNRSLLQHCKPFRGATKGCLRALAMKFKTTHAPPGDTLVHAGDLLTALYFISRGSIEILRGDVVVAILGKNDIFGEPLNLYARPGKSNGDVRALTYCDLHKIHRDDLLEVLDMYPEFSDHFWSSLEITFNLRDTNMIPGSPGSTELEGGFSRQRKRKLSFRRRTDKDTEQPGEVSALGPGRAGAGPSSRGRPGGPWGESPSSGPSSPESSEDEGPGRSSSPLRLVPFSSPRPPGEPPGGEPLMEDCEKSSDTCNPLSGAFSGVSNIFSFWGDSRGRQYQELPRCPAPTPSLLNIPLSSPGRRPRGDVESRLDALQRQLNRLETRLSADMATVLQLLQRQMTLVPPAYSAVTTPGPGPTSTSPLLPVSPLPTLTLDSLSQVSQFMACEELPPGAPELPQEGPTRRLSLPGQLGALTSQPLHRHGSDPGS
In short: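 Thallium served as the potassium surrogate; its influx into dye-loaded U2OS cells carrying the channel was measured by fluorescence over 2 min.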
On the % scale 0 is the no-effect control and ±100 the full control effect.

C[C@@H](N)[C@@H](O)c1ccccc1
inactive: outcome [1] | Potency [2] | outcome [3] | Potency [4] | Potency [5] | max activation [6] -1.4% | Potency [7] | Potency [8] | Potency [11] | Potency [12] | Potency [13]
active: Potency [9] 17.4 µM | Potency [10] 21.9 µM

CCCC(C)(COC(N)=O)COC(N)=O
active: Potency [5] 51.5 µM | Potency [10] 33.7 µM
inactive: outcome [1] | Potency [2] | outcome [3] | Potency [4] | max activation [6] -1.03% | Potency [7] | Potency [8] | Potency [14] | Potency [15] | Potency [16] | Potency [17] | Potency [9] | Potency [12]

CN=CNc1ccc(C)cc1C
inactive: outcome [1] | Potency [2] | outcome [3] | Potency [4] | Potency [5] | Potency [14] | Potency [15] | Potency [16] | Potency [17] | Potency [9] | Potency [10] | Potency [11] | Potency [12] | Potency [18] | Potency [13]

Brc1c(Br)c(Br)c(Br)c(Br)c1Br
inactive: caspase activation [1] 0.467% [at 8.39 µM] | activity change, negative = cytotoxicity [2] 1.28% [at 8.39 µM] | caspase-3/7 activation [3] -0.0086% [at 8.39 µM] | activity change, negative = cytotoxicity [4] 7.69% [at 8.39 µM] | activation [5] 1.3% [at 8.39 µM] | activity, negative = inhibition [14] -5.69% [at 10.5 µM] | activity change, negative = inhibition [15] -2.31% [at 10.5 µM] | activity change, negative = inhibition [16] -32.6% [at 10.5 µM] | activity change, negative = inhibition [17] -0.832% [at 10.5 µM] | activity change, negative = inhibition [9] -1.47% [at 10.5 µM] | activity change, negative = inhibition [10] -0.615% [at 10.5 µM] | activity change, negative = inhibition [11] 0.0091% [at 10.5 µM] | activity change, negative = inhibition [18] 19.9% [at 6.97 µM] | activity change, negative = inhibition [13] 2.63% [at 10.5 µM]

O=C/C=C/c1ccco1
inactive: outcome [1] | Potency [2] | outcome [3] | Potency [4] | Potency [5] | Potency [14] | Potency [15] | Potency [16] | Potency [17] | Potency [9] | Potency [10] | Potency [11] | Potency [12] | Potency [18] | Potency [13]

CCC(C(N)=O)N1CCCC1=O (stereo not given)
inactive: outcome [1] | Potency [2] | outcome [3] | Potency [4] | Potency [5] | max activation [6] 4.65% | Potency [7] | Potency [8] | Potency [15] | Potency [16] | Potency [17] | Potency [10] | Potency [11] | Potency [18] | Potency [13]

S=C=S
active: Potency [10] 44.3 µM | Potency [11] 49.7 µM | Potency [12] 39.5 µM
inactive: outcome [1] | Potency [2] | outcome [3] | Potency [4] | Potency [5] | max activation [6] 3.06% | Potency [7] | Potency [8] | Potency [14] | Potency [15] | Potency [16] | Potency [17] | Potency [18] | Potency [13]

C[C@]12C=CC(=O)C=C1CC[C@@H]1[C@@H]2CC[C@@]2(C)[C@H]1CC[C@]2(C)O
inactive: outcome [1] | Potency [2] | outcome [3] | Potency [4] | Potency [5] | max activation [6] -4.23% | Potency [7] | Potency [14] | Potency [15] | Potency [16] | Potency [17] | Potency [9] | Potency [10] | Potency [12] | Potency [18] | Potency [13]
